Potency and affinity values are given separately.
Each molecule was assayed on Candida albicans. Settings: 20 µM.

Row | SMILES | Inhibition [%]
1 | Cc1cc(O)c(C(C)C)cc1NC(=O)Nc1cccc2ccccc12 | 8.57
2 | O=S(=O)(Oc1ccc(Cl)cc1)c1cccc2cccnc12 | -1.21
3 | CN(NC(=O)C(=O)NCc1ccco1)C(=O)NC1CCCCC1 | 4.23
4 | CCCCCC(=O)N1CCCCC1 | 3.39
5 | Cn1c(=O)c2nc(CCCc3ccc([N+](=O)[O-])cc3)[nH]c2n(C)c1=O | 0.38
6 | CCOC(=O)c1nn(C)c2[nH]c(=O)n(C)c(=O)c12 | 2.22
7 | Cn1cnc([N+](=O)[O-])c1Sc1nnc(-c2cccnc2)n1C | 6.51
8 | CCOP(=O)(OCC)/C(C#N)=C/c1ccc([N+](=O)[O-])cc1 | 0.88
9 | O=[N+]([O-])c1ccccc1/C=C/C=N/N=C/c1ccccc1O | 2.43
10 | O=C(CN1CCOCC1)N1CCOCC1 | -1.35
11 | CSc1nsc(NN)n1 | 8.71
12 | CNc1ncnc2c1cnn2C1CCCCO1 (stereo not drawn) | -2.26
13 | CC(C)(C)n1nc(C2CC2)cc1NC(=O)Nc1ccccc1 | 1.47
14 | Cc1ccc(S(=O)(=O)NNC(=O)C23CCC(CC2)C3)cc1 | 4.46
15 | CCCN(CCC)CC(=O)N1CC(=O)Nc2ccccc21 | 3.75
16 | Nc1ccc(S(=O)(=O)NCC2CCCCO2)cc1 (stereo not drawn) | 0.19
17 | Cc1nn(-c2ccccc2)c2c1C(c1ccc([N+](=O)[O-])cc1)C(C#N)=C(N)O2 (stereo not drawn) | -1.55
18 | Nc1nnc(-c2cccnc2)s1 | 0.77
19 | CCOC(=O)c1ccc(NC(=O)Oc2cc(C)c(Cl)cc2C(C)C)cc1 | 4.36
20 | CC(=O)Nc1c(C)cc(OCC(=O)O)cc1C | 1.74

Row | SMILES | Inhibition [%]
21 | COc1cc(CC(=O)C(=O)O)oc(=O)c1 | 3.8
22 | Cc1cccc2c1c1ccc3c(c1n2C)C(=O)C=CC3=O | 16.9
23 | CC(=O)CC(=O)Nc1ccc2ccccc2c1 | 7.43
24 | CC(=O)OCc1cc(-c2nc3ccccc3nc2O)nn1-c1ccc(Cl)cc1 | 4.91
25 | C=CCOc1c(CCC)cc(CCC)cc1C(N)=O | 5.23
26 | C=CCOCCN(CC)CC | 2.62
27 | CCOC(=O)C(Cc1ccc(O)cc1)Nc1nc2ccccc2o1 (stereo not drawn) | 10.7
28 | Cc1cc(=O)[nH]c(N)n1 | 3.77
29 | Cc1ccc(NC(=O)N2CCN(C)CC2)cc1NC(=O)N1CCN(C)CC1 | 0.95
30 | Sc1nccn1-c1c(Cl)cccc1Cl | 4.08
31 | CC1=NC(C)(C)CC2CCC(O)C12 (stereo not drawn) | 1.52
32 | CC(C)Oc1ccc(C(=O)O)cc1 | 24.9
33 | COc1cccc(/C=C/c2nccc3ccccc23)c1OC | 0.68
34 | O=C(O)c1cc2cc(OCc3ccccc3)ccc2[nH]1 | 9.61
35 | O=C(Nc1cccc([N+](=O)[O-])c1)c1cc2ccccc2cc1O | 12.7
36 | O=C(O)C1C2OC3C(OC(=O)C31)C2Br (stereo not drawn) | 4.3
37 | Cc1n[nH]c2nc(N)nn2c1=O | -3.85
38 | CC1=CC(=O)CC(C)(C)C1(O)/C=C/C(C)=C/C(=O)O (stereo not drawn) | 5.51
39 | Cn1c2c(c(=O)n(C)c1=O)NC1(N2)C(=O)Nc2ccccc21 (stereo not drawn) | 4.78

Each molecule was assayed on Cryptococcus neoformans. Settings: Concentration 20 uM; ASSAY_TEST Inhibition of Fungal Growth; detection method Resazurin; Absorption (OD600-OD570); plate type 384well; NBS; CORNING #3640.

Row | SMILES | Inhibition [%]
40 | Cc1cc(O)c(C(C)C)cc1NC(=O)Nc1cccc2ccccc12 | -2.63
41 | O=S(=O)(Oc1ccc(Cl)cc1)c1cccc2cccnc12 | -3.12
42 | CN(NC(=O)C(=O)NCc1ccco1)C(=O)NC1CCCCC1 | 3.93
43 | CCCCCC(=O)N1CCCCC1 | 2.22
44 | Cn1c(=O)c2nc(CCCc3ccc([N+](=O)[O-])cc3)[nH]c2n(C)c1=O | -9.63
45 | CCOC(=O)c1nn(C)c2[nH]c(=O)n(C)c(=O)c12 | -11.62
46 | Cn1cnc([N+](=O)[O-])c1Sc1nnc(-c2cccnc2)n1C | -6.62
47 | CCOP(=O)(OCC)/C(C#N)=C/c1ccc([N+](=O)[O-])cc1 | -11.85
48 | O=[N+]([O-])c1ccccc1/C=C/C=N/N=C/c1ccccc1O | 3.86
49 | O=C(CN1CCOCC1)N1CCOCC1 | -8.59
50 | CSc1nsc(NN)n1 | -11.9
51 | CNc1ncnc2c1cnn2C1CCCCO1 (stereo not drawn) | -11.76
52 | CC(C)(C)n1nc(C2CC2)cc1NC(=O)Nc1ccccc1 | -6.02
53 | Cc1ccc(S(=O)(=O)NNC(=O)C23CCC(CC2)C3)cc1 | -6.05
54 | CCCN(CCC)CC(=O)N1CC(=O)Nc2ccccc21 | -3.68
55 | Nc1ccc(S(=O)(=O)NCC2CCCCO2)cc1 (stereo not drawn) | -11.32
56 | Cc1nn(-c2ccccc2)c2c1C(c1ccc([N+](=O)[O-])cc1)C(C#N)=C(N)O2 (stereo not drawn) | -5.09
57 | Nc1nnc(-c2cccnc2)s1 | -10.94
58 | CCOC(=O)c1ccc(NC(=O)Oc2cc(C)c(Cl)cc2C(C)C)cc1 | -1.17
59 | CC(=O)Nc1c(C)cc(OCC(=O)O)cc1C | -9.89

Row | SMILES | Inhibition [%]
60 | COc1cc(CC(=O)C(=O)O)oc(=O)c1 | -8.52
61 | Cc1cccc2c1c1ccc3c(c1n2C)C(=O)C=CC3=O | 1.61
62 | CC(=O)CC(=O)Nc1ccc2ccccc2c1 | -13.72
63 | CC(=O)OCc1cc(-c2nc3ccccc3nc2O)nn1-c1ccc(Cl)cc1 | 44.96
64 | C=CCOc1c(CCC)cc(CCC)cc1C(N)=O | -4.27
65 | C=CCOCCN(CC)CC | 15.03
66 | CCOC(=O)C(Cc1ccc(O)cc1)Nc1nc2ccccc2o1 (stereo not drawn) | 8.22
67 | Cc1cc(=O)[nH]c(N)n1 | -0.62
68 | Cc1ccc(NC(=O)N2CCN(C)CC2)cc1NC(=O)N1CCN(C)CC1 | 29.46
69 | Sc1nccn1-c1c(Cl)cccc1Cl | -8.98
70 | CC1=NC(C)(C)CC2CCC(O)C12 (stereo not drawn) | -2.24
71 | CC(C)Oc1ccc(C(=O)O)cc1 | -0.99
72 | COc1cccc(/C=C/c2nccc3ccccc23)c1OC | -13.37
73 | O=C(O)c1cc2cc(OCc3ccccc3)ccc2[nH]1 | -8.34
74 | O=C(Nc1cccc([N+](=O)[O-])c1)c1cc2ccccc2cc1O | -10.5
75 | O=C(O)C1C2OC3C(OC(=O)C31)C2Br (stereo not drawn) | 11.09
76 | Cc1n[nH]c2nc(N)nn2c1=O | -10.19
77 | CC1=CC(=O)CC(C)(C)C1(O)/C=C/C(C)=C/C(=O)O (stereo not drawn) | -3.67
78 | Cn1c2c(c(=O)n(C)c1=O)NC1(N2)C(=O)Nc2ccccc21 (stereo not drawn) | -2.52

— ChEMBL document CHEMBL4296182, “CO-ADD screening of NIH NCI Diversity Set V”
